Measured values as given in PubChem BioAssay (Tox21).
Several values for one entry are separate records, joined by “and”; a condition that tells them apart may be missing. Identical values can stand only once. Inconclusive results are not listed. Entries that show only a call come without a potency. The source holds several records for some structures; these can differ, active in one and inactive in another. Activity calls are given as the source filed them. Calls come from the whole dose curve; as a rule, active = well fitted inhibition curve with a large enough effect in the repeat runs; inconclusive = weak or mixed curves; inactive = no such curve, though single readings can be large or run the other way.

biological target: Androgen receptor (Homo sapiens) (UniProt P10275); assay: qHTS assay to identify small molecule antagonists of the androgen receptor (AR) signaling pathway using the MDA cell line in the presence of 0.5 nM R1881 (AID 1259243); conditions: MDA-kb2 MMTV-luciferase, R1881 0.5 nM, 16 h; series mostly up to 92.4 µM
How it was run: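 Luciferase luminescence is the read-out: compounds are tested for suppressing 0.5 nM R1881-driven MMTV reporter activity in MDA-kb2 cells after 16 hr at 37C.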
Note: nearly all actives have a fitted effect of over 50% in size.
Potency is the fitted concentration of half-maximal effect.

Chain of Androgen receptor (Homo sapiens) (P10275 whole entry, looked up): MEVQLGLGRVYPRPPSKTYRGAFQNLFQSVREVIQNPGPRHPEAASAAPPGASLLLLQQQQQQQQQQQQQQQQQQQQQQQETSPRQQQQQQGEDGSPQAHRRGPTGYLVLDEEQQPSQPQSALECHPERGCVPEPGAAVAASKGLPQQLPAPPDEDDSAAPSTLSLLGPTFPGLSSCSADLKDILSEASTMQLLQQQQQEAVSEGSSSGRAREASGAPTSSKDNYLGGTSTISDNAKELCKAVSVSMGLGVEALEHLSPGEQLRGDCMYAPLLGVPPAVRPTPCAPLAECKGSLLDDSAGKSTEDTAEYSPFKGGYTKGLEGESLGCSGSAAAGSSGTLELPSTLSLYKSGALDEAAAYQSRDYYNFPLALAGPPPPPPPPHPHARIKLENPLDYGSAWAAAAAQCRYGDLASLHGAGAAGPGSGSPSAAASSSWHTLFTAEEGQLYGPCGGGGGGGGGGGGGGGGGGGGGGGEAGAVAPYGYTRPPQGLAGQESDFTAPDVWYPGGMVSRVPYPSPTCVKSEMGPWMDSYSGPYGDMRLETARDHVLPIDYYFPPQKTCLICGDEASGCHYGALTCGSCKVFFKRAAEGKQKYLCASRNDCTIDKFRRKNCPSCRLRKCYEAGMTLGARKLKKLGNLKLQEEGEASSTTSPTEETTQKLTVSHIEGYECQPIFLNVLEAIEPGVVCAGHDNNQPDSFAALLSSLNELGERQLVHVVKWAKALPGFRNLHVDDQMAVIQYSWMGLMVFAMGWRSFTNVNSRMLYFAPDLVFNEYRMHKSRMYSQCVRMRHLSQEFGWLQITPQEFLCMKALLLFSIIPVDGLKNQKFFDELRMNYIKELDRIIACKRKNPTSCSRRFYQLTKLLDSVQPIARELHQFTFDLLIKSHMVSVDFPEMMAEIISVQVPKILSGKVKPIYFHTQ

Structure (SMILES)	Potency
Cc1cc(C)c(/C=C2\C(=O)Nc3ccccc32)[nH]1	13.3 µM (active)
CCCCC(CC)CN1CN(CC(CC)CCCC)CC(C)(N)C1 (centres undefined)	26.6 µM (active)
COC1=C(OC)C(=O)C(CCCCCCCCCCO)=C(C)C1=O	29.8 µM (active)
Cc1cc(=O)oc2cc(O)cc(O)c12	inactive
CC(=O)c1ccc(C(C)=O)cc1	inactive
NC(=S)NC(N)=S	inactive
CC(=O)OCC=C(C)C	inactive
O=C(/C=C/c1ccccc1)OC/C=C/c1ccccc1	inactive
Cc1c2ccccc2c(C)c2c1ccc1ccccc12	48.1 µM (active) and 27.3 µM (active)
CC(C)=CCNc1ncnc2c1ncn2[C@@H]1O[C@H](CO)[C@@H](O)[C@H]1O	inactive
CN(C)CCN1CCN(c2cccc(Cl)c2)C1=O	inactive
CCCCCCCCCCOC(=O)c1ccccc1C(=O)OCCCCCCCC	inactive
CC(C)OC(=O)C(O)(CC(=O)O)CC(=O)O	inactive
O=S(=O)(O)c1ccc(Nc2nc(Nc3ccc(/C=C/c4ccc(Nc5nc(Nc6ccc(S(=O)(=O)O)cc6)nc(N(CCO)CCO)n5)cc4S(=O)(=O)O)c(S(=O)(=O)O)c3)nc(N(CCO)CCO)n2)cc1	inactive
Cc1cccc(C)c1NC(=O)c1ccc(N)cc1	inactive
CC1(C)[C@@H](O)CC[C@]2(C)[C@H]3C(=O)C=C4[C@@H]5C[C@@](C)(C(=O)O)CC[C@]5(C)CC[C@@]4(C)[C@]3(C)CC[C@@H]12	inactive
O=C(O)Cc1ccccc1Nc1c(Cl)cccc1Cl	inactive

Structure (SMILES)	Potency
c1ccsc1	inactive
NC(=O)c1cccc([N+](=O)[O-])c1	inactive
Clc1sc(Cl)c(Cl)c1Cl	inactive
CCN(CC)c1ccc2c(-c3ccc(S(=O)(=O)O)cc3S(=O)(=O)[O-])c3ccc(=[N+](CC)CC)cc-3oc2c1	22.4 µM (active)
OC[C@H]1O[C@H](O[C@H]2O[C@H](CO)[C@@H](O)[C@H](O)[C@H]2O)[C@H](O)[C@@H](O)[C@@H]1O	inactive
CC(CO)Oc1ccccc1 (centres undefined)	inactive
COc1c(C)c2c(c(O)c1C/C=C(\C)CCC(=O)OCCN1CCOCC1)C(=O)OC2	inactive
Nc1cc(Cl)c(O)c(Cl)c1	inactive
CCCc1ccc(OCC(=O)N2CCN(C(=O)COc3ccc(CCC)cc3OC)CC2)c(OC)c1	26.6 µM (active)
CN(C)Cc1ccccc1O	inactive
ClCCl	inactive
CCCCCCOC(=O)C(C)CC (centres undefined)	inactive
Cc1c(N)cccc1C(F)(F)F	inactive
COC(=O)Nc1nc2ccc(C(=O)c3ccccc3)cc2[nH]1	inactive
CCN1C(=O)c2ccccc2C1Nc1ccc(OCCN2CCCCC2)cc1 (centres undefined)	inactive
CCOc1ccc2ccccc2c1C(=O)N[C@@H]1C(=O)N2[C@@H]1SC(C)(C)[C@@H]2C(=O)O	inactive
Nc1ccc(C(=O)O)c(O)c1	inactive

biological target: Estrogen receptor (Homo sapiens) (UniProt P03372); assay: qHTS assay to identify small molecule antagonists of the estrogen receptor alpha (ER-alpha) signaling pathway using the BG1 cell line in the presence of 0.1 nM 17-beta-estradiol (AID 1259244); conditions: VM7Luc4E2 (BG1) ERE-luciferase, antagonist mode, 0.1 nM E2, 22 h; series mostly up to 92.4 µM
How it was run: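 Cells: VM7Luc4E2, endogenous ER-alpha, 4x ERE-luc stable. Pre-culture 5 d, phenol red-free, charcoal-stripped FBS. Plated 24 h, compound + E2 0.1 nM final, 22 h 37C/5% CO2. Readout ONE-Glo luminescence.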

Chain of Estrogen receptor (Homo sapiens) (P03372 whole entry, looked up): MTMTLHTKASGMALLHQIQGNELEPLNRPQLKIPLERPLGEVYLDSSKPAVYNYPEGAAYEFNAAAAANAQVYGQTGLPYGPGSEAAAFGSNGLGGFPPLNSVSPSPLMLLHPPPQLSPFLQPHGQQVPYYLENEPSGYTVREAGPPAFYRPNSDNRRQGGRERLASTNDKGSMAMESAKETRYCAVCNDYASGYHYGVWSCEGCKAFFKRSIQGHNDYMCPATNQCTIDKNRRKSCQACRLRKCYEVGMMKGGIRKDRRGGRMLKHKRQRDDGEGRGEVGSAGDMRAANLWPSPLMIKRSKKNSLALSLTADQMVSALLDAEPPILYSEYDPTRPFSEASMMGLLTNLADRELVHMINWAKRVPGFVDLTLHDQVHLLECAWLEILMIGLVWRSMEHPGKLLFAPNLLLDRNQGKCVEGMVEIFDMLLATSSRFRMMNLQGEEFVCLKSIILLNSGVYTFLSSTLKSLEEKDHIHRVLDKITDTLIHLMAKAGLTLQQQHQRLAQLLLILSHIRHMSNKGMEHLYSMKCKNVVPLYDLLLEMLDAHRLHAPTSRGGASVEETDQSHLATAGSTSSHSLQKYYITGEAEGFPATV

Structure (SMILES)	Potency
Cc1cc(C)c(/C=C2\C(=O)Nc3ccccc32)[nH]1	inactive
CCCCC(CC)CN1CN(CC(CC)CCCC)CC(C)(N)C1 (centres undefined)	inactive
NC(=S)NC(N)=S	inactive
CC(=O)OCC=C(C)C	inactive
O=C(/C=C/c1ccccc1)OC/C=C/c1ccccc1	inactive
Cc1c2ccccc2c(C)c2c1ccc1ccccc12	inactive and 4.33 µM (active)
CCCCCCCC/C=C\CCCCCCCCN	inactive
CN(C)CCN1CCN(c2cccc(Cl)c2)C1=O	inactive
CCCCCCCCCCOC(=O)c1ccccc1C(=O)OCCCCCCCC	inactive
CC(C)OC(=O)C(O)(CC(=O)O)CC(=O)O	inactive
O=S(=O)(O)c1ccc(Nc2nc(Nc3ccc(/C=C/c4ccc(Nc5nc(Nc6ccc(S(=O)(=O)O)cc6)nc(N(CCO)CCO)n5)cc4S(=O)(=O)O)c(S(=O)(=O)O)c3)nc(N(CCO)CCO)n2)cc1	inactive
Cc1cccc(C)c1NC(=O)c1ccc(N)cc1	inactive
CCOC(=O)NNc1ccc(N(CC)CC(C)O)nn1 (centres undefined)	inactive
CC1(C)[C@@H](O)CC[C@]2(C)[C@H]3C(=O)C=C4[C@@H]5C[C@@](C)(C(=O)O)CC[C@]5(C)CC[C@@]4(C)[C@]3(C)CC[C@@H]12	inactive
O=C(O)Cc1ccccc1Nc1c(Cl)cccc1Cl	inactive
c1ccsc1	inactive
NC(=O)c1cccc([N+](=O)[O-])c1	inactive
CCc1cccc(CC)c1NC(=O)CN(CC(=O)O)CC(=O)O	inactive
Clc1sc(Cl)c(Cl)c1Cl	inactive
CC(CO)Oc1ccccc1 (centres undefined)	inactive
COc1c(C)c2c(c(O)c1C/C=C(\C)CCC(=O)OCCN1CCOCC1)C(=O)OC2	inactive
Nc1cc(Cl)c(O)c(Cl)c1	inactive
CCCc1ccc(OCC(=O)N2CCN(C(=O)COc3ccc(CCC)cc3OC)CC2)c(OC)c1	29.8 µM (active)
CN(C)Cc1ccccc1O	inactive
ClCCl	inactive
CCCCCCOC(=O)C(C)CC (centres undefined)	inactive
COC(=O)Nc1nc2ccc(C(=O)c3ccccc3)cc2[nH]1	inactive
CCN1C(=O)c2ccccc2C1Nc1ccc(OCCN2CCCCC2)cc1 (centres undefined)	inactive
CCOc1ccc2ccccc2c1C(=O)N[C@@H]1C(=O)N2[C@@H]1SC(C)(C)[C@@H]2C(=O)O	inactive
O[C@@H]([C@H](O)[C@H](O)CBr)[C@H](O)CBr	inactive
